Source: PubChem BioAssay
TrxR1 substrate – qHTS Assay for Substrates of Mammalian Selenoprotein Thioredoxin Reductase 1 (TrxR1): qHTS; Thioredoxin reductase 1, cytoplasmic (Rattus norvegicus), O89049; purified TrxR1 substrate turnover, NADPH consumption readout; Potency, µM (series often up to 114 µM), for the others: top-dose activity change, negative = substrate turnover; actives 0.01% (n = 390,000); AID 588456, 2011; also: nearly all actives have a fitted effect of over 50% in size
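Rat TrxR1, dispensed at 90 nM, was prereduced with 400 uM NADPH (final) for 5 min at ~22 deg C, then incubated with compound 15 min before 400 uM selenite. A first-read NADPH fluorescence drop versus no-compound background flagged substrates.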
rTrxR1 inhibitor – qHTS Assay for Inhibitors of Mammalian Selenoprotein Thioredoxin Reductase 1 (TrxR1): qHTS | recombinant rTrxR1, NADPH fluorescence consumption, selenite substrate | Potency, µM (highest dose often 114 µM), for inactives: top-dose activity change, negative = inhibition, most hits filed as inhibitors | actives 1% (n = 390,000) | AID 588453, 2011; also: nearly all actives have a fitted effect of over 65% in size
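Rat TrxR1 (90 nM in the dispensed reagent) was pre-reduced with 400 uM NADPH for 5 min at room temperature, then incubated with compound for 15 min. After 400 uM selenite was added, NADPH fluorescence (Ex 340/Em 450 nm) was followed for 8 min.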
PKM2 activator – qHTS Assay for Activators of Human Muscle isoform 2 Pyruvate Kinase; purified PKM2, Kinase-Glo ATP luminescence, activation; response scale: 0% is enzyme alone, no compound; Potency, µM (titrated, usually from 57.5 µM), inactives show top-dose activation, hits mostly activators; actives 0.34% (n = 260,000); also: nearly all actives have a fitted effect of over 55% in size
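ATP formation by purified human PK-M2, quantified via coupled luciferase luminescence after 1 h at room temperature with 0.1 mM ADP and 0.5 mM PEP final.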
Anesthetic bind – qHTS Assay for Identification of Novel General Anesthetics; Ferritin light chain (Equus caballus), P02791; apoferritin/1-aminoanthracene competitive binding, fluorescence; Potency, µM (titrated, usually from 77.5 µM), for inactives: at the highest dose activity change, negative = displacement, hits mostly inhibitors; actives 0.074% (n = 350,000); also: nearly all actives have a fitted effect of over 20% in size
Target sequence (P02791 2-175 limits assumed): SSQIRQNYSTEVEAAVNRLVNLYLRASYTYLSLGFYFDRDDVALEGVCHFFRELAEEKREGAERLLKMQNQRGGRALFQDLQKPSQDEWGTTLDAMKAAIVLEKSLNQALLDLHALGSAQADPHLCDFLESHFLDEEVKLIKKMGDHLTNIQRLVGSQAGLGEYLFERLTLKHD
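Horse-spleen apoferritin (10 uM) was mixed with 50% saturated 1-aminoanthracene in PBS, exposed to compounds for 10 min at room temperature, and read for fluorescence (ex 380 nm, em 535 nm). Competitive displacement was fitted with a four-parameter Hill equation.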
GALK inh – qHTS Assay for Inhibitors of Human Galactokinase (GALK); AID 1868, 2009; P51570; Potency, µM (highest dose often 57.5 µM), without a hit: at the top dose activity change, negative = inhibition, usual class: inhibitors; actives 0.007% (n = 270,000); Purified GALK, Kinase-Glo residual ATP luminescence
Target sequence (P51570 whole entry, looked up): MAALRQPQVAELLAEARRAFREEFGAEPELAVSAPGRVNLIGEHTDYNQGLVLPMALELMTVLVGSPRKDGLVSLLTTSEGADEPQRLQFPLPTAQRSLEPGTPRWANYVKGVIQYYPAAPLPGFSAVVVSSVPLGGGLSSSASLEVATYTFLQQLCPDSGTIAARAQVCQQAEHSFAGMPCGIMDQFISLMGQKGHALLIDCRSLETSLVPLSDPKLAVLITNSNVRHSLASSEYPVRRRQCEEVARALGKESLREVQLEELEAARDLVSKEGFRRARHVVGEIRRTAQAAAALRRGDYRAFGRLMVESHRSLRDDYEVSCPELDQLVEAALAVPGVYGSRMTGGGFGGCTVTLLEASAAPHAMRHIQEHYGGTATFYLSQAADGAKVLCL
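5 nM enzyme, 35 uM ATP, 100 uM galactose, 20 mM HEPES pH8.0, 5 mM MgCl2; 1 h RT; residual ATP by Kinase-Glo Plus luminescence, qHTS format.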
mIDH1 inhibitor – qHTS for Inhibitors of mutant isocitrate dehydrogenase 1 (IDH1): qHTS | Potency, µM (titrated, usually from 76.6 µM), without a hit: at the top dose activity change, negative = inhibition, hits mostly inhibitors | AID 602179, 2012 | IDH1-R132H enzyme, NADPH consumption, diaphorase/resazurin fluorescence | Isocitrate dehydrogenase [NADP] cytoplasmic (Homo sapiens), O75874 | actives 0.093% (n = 390,000); also: nearly all actives have a fitted effect of over 65% in size
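IDH1-R132H (0.5 ug/mL) preincubated 30 min with compound, then NADPH (0.016 mM) and alpha-KG (2 mM) added; 80 min at RT, pH 7.5. Remaining NADPH coupled via diaphorase/resazurin to fluorescence (540/590 nm); concentration-response curves normalized to no-enzyme control.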
Numbers without * were called inactive; ? = inconclusive; nt = not tested or not shown; [ ] = dose if it differs, or a comment. Most compounds without a hit are left out; they make up all but 1.3% or so of the library. Calls follow the shape of the dose curve; as a rule, active = well fitted curve in the direction sought with a large enough effect; inconclusive = small, poorly fitted or top-dose-only effect, or another doubt; inactive = no such curve, though single readings can be large; an effect the other way counts as inactive or inconclusive. % is scaled to controls: 0 for no effect and ±100 for the full control effect; potency is read from the fitted curve at half-maximal effect.

SMILES	TrxR1 substrate	rTrxR1 inhibitor	PKM2 activator	Anesthetic bind	GALK inh	mIDH1 inhibitor
Cc1nc(NC(=O)COC(=O)/C=C/c2ccco2)c(Cl)cc1Cl	4%	40µM*	nt	nt	nt	5%
Cc1cc(C)n2cc(CSc3nnnn3-c3ccccc3C)nc2n1	22%	-7%	14µM*	-24%	7%	7%
CC(=O)Nc1ccc(S(=O)(=O)N2CCN(C(=O)C3COc4ccccc4O3)CC2)cc1 (configuration not stated)	-5%	1%[57.1 µM]	4%	-7%	-3%	-8%
Cc1cc(C)c(S(=O)(=O)/N=C2/C=C(Sc3ncn[nH]3)C(=O)c3ccccc32)cc1C	14µM*	?	-18%	-15%	0%	16%
Cc1nnnn1/C(=C\c1ccccc1)C(=O)OCC(=O)Nc1cccc(S(=O)(=O)N(C)C)c1	-8%	13µM*	nt	nt	nt	-5%
O=C1C=C(C2OC(CO)C(O)C2O)C(=O)N1 (configuration not stated)	4%	7.1µM*	nt	nt	nt	-12%
O=C1CCCCc2sc(Br)c([N+](=O)[O-])c2N1	9%[57.1 µM]	10µM*	-1%	-9%	-3%	-7%
CC(C)(C)OC(=O)NCCc1nnc(SCc2ccccc2Cl)o1	-6%	-4%	0%	?	2%	3%
Cc1ccc(NC(=O)c2ccc(=O)n(Cc3ccccc3C)c2)c(C)c1	-2%[57.1 µM]	14%[57.1 µM]	nt	-17%	nt	-6%
Cc1cc(/C=N/n2cnnc2)c(C)n1-c1ccccc1	-1%[57.1 µM]	6%[57.1 µM]	0%	-7%	-4%	6%
CCCCS(=O)(=O)c1oc(-c2ccc(F)cc2)nc1S(=O)(=O)c1ccccc1	-3%	1.1µM*	nt	?	nt	14%
Cc1ccccc1C(=O)Nc1cccc(C(=O)OCc2cc(=O)n3nc(C4CC4)sc3n2)c1	6%[57.1 µM]	13%[57.1 µM]	nt	7%	nt	9%
Cc1c(C(=O)OCC(C)C)[nH]c2c1C(=O)CC(c1ccco1)C2 (configuration not stated)	-10%[57.1 µM]	-4%[57.1 µM]	?	-21%	-3%	9%
CC(C)C[C@H](N)c1nnc(S(=O)(=O)Cc2ccc(F)cc2)o1	-3%	?	10µM*	-12%	8%	1%
CC(C)(C)n1ncc2c(=O)n(Cc3ccc(F)c(F)c3F)cnc21	9%	27%	nt	nt	nt	nt
NC(=O)c1c(/N=C/c2cccs2)sc2c1CCCC2	-2%	40µM*	-2%	1%	2%	0%
CN(C)c1ccc(/C=C\C=C/c2ccnc3ccccc23)cc1	1%	-6%	nt	nt	nt	nt
CCN(Cc1nc(-c2ccc(OC)cc2)oc1C)S(=O)(=O)c1ccc(C)cc1	3%[57.1 µM]	11%[57.1 µM]	nt	78%	nt	9%
Nc1ncnc2c1nc(Sc1ccc(Cl)cc1)n2[C@H]1OC2COP(=O)(O)O[C@H]2[C@@H]1O (some centres not stated)	3%	7%	nt	nt	nt	nt
CC(C)OP(=O)(OC(C)C)C1(O)C(=O)Nc2ccc(Br)cc21 (configuration not stated)	-1%	40µM*	0%	-17%	4%	10%
COc1ccc(Cn2nc(C(=O)O)c3ccccc3c2=O)cc1F	0%[57.1 µM]	3%[57.1 µM]	nt	-11%	0%	-7%
CC1CCCCN1C(=O)Cn1c(=O)n(-c2ccc(Cl)cc2)c(=O)c2c3c(sc21)CCC3 (configuration not stated)	-4%	-1%	nt	4%	nt	0%
CC1C/C(=C/c2ccncc2)C(=O)/C(=C/c2ccncc2)C1 (configuration not stated)	3%	14µM*	14%	-13%	-14%	?
COc1cccc(-c2coc3c(C)c4oc(=O)c(CC(=O)O)c(C)c4cc23)c1	3%[57.1 µM]	3%[57.1 µM]	nt	0%	-1%	-4%
CCN(CC)CCCNC(=O)Cn1c(-c2cccs2)cc2cc(Cl)ccc21	35%	3%	nt	0%	nt	11%
SMILES	TrxR1 substrate	rTrxR1 inhibitor	PKM2 activator	Anesthetic bind	GALK inh	mIDH1 inhibitor
CCc1cccc(NC(=O)CCN2C(=O)c3ccccc3Sc3ncccc32)c1	-1%	18µM*	nt	1%	nt	-14%
COc1ccc(NC(=O)Cc2ccc(Cl)c(Cl)c2)cn1	-9%	16%[57.1 µM]	7%	-11%	-4%	8%
Cn1c2ccccc2c2cnn(CC(=O)Nc3ccccc3F)c(=O)c21	3%	4%	nt	-4%	nt	11%
CCOC(=O)Cn1c(=O)n(-c2ccc(Cl)cc2)c2nc(-c3ccc(Cl)cc3)nc(C(N)=O)c21	21%[57.1 µM]	26%[57.1 µM]	nt	-4%	nt	1%
CC(=O)Nc1ccc(SCC(=O)N2CCN(S(=O)(=O)c3ccccc3)CC2)cc1	-5%	-8%	?	-4%	12%	-3%
CCOC(=O)C1CN(S(=O)(=O)c2ccc(C)cc2)c2ccccc2O1 (configuration not stated)	-5%	3.2µM*	0%	-5%	3%	17%
O=S(=O)(Nc1nc2ccccc2nc1NCc1ccco1)c1ccc(Cl)cc1	-1%	-29%	9%	-2%	0%	7%
C(=N\n1cnnc1)/c1cccn1-c1ccccc1	-10%	-6%	28µM*	-4%	3%	-4%
C[C@H](CO)N1C[C@H](C)[C@@H](CN(C)C(=O)Nc2ccccc2)Oc2c(NC(=O)c3ccncc3)cccc2C1=O	8%	0%	nt	nt	nt	13%
Cc1cc2n(n1)C(c1ccccc1Cl)Nc1ccccc1-2 (configuration not stated)	6%	-2%	18µM*	?	-1%	12%
O=C(/C=C/c1ccco1)N(Cc1ccc(F)cc1)C1CCS(=O)(=O)C1 (configuration not stated)	-6%	45µM*	-2%	-1%	4%	3%
CCn1c(SCC(=O)Nc2ccccc2)nc2nc3c(cc2c1=O)COC(C)(C)C3	-8%	4%	-6%	-3%	nt	-8%
